Hits are enriched below; roughly 6.2% of the tested compounds scored in any of these assays.
HT1080 IDH1KD tx = HT-1080 IDH1 knockdown cell toxicity (counter line); HT-1080 IDH1 knockdown viability, ATP luminescence, 48 h; Potency, µM (top dose mostly 46.1 µM), inactives show at the top dose activity, negative = toxicity, most hits filed as cytotoxic; 360,000 tested, 2% active;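 note: 0% = DMSO wells and -100% = cell-free medium wells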
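Viability of IDH1-knockdown HT-1080 fibrosarcoma cells was assessed by CellTiter-Glo after 48 h at 37 °C with titrated compound; concentration-effect curves were classified by fit quality and response size.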
KB-V1 MDR tox = KB-V1 MDR subline cytotoxicity; KB-V1 MDR cells viability, CellTiter-Glo, 72 h; Potency, µM (highest dose often 46.1 µM), usual class: cytotoxic; 400,000 tested, 3.4% active; note: % is set by controls: 0 for no effect and ±100 for the full control effect; nearly all actives have a fitted effect of over 60% in size
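KB-V1, DMEM (no phenol red) + 10% FBS; cpd pin-transferred, titration series; 72 h, 37 degrees C; CellTiter-Glo, luminescence. Data normalized, curve-fit.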
HT1080-NT tox = kills 2HG-producing HT-1080-NT fibrosarcoma cells; 360,000 tested, 1.6% active; Potency, µM (doses to about 46.1 µM), inactives show at the highest dose activity, negative = less viability, actives largely listed as cytotoxic; AID 686970; HT-1080-NT fibrosarcoma viability, CellTiter-Glo ATP luminescence, 48 h;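 note: NT is the 2HG producing partner of a matched IDH1 knockdown line; 0% = DMSO-treated cells and -100% = media-only wells without cells; nearly all actives have a fitted effect of over 55% in size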
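Luminescent CellTiter-Glo readout after 48 hours of compound exposure at 37 degrees C defined viability of HT-1080-NT cells. Activity was normalized to DMSO wells and cell-free media wells; concentration-response curves were fitted and assigned curve classes.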
S2 tox = reduces viability in counter-screen for ATXN expression inhibitors | S2 cells (HEK-293 line with an ATXN2-luciferase reporter) viability, CellTiter-Fluor protease fluorescence, 24 h | Potency, µM (top dose mostly 56.7 µM), most hits filed as cytotoxic | 400,000 tested, 0.49% active | AID 651635; note: nearly all actives have a fitted effect of over 40% in size
KB-3-1 tox = KB-3-1 parental cell cytotoxicity; KB-3-1 viability, CellTiter-Glo ATP luminescence, 72 h; Potency, µM (doses to about 46.1 µM), usual class: cytotoxic; 400,000 tested, 1.4% active; AID 1347075; note: % is set by controls: 0 for no effect and ±100 for the full control effect; nearly all actives have a fitted effect of over 60% in size
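Cells are dispensed, compounds pinned in, plates held at 37 °C for 72 h, then CellTiter-Glo is added and luminescence read after 10 minutes. Cell line: parental KB-3-1 in phenol-red-free DMEM, 10% FBS.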
ATXN2 expr inh = reduces ATXN2 reporter expression in HEK-293 cells. HEK-293 ATXN2-luciferase reporter, luminescence, 24 h. Potency, µM (series often up to 57 µM), for the others: at the top dose activity change, negative = inhibition, actives largely listed as inhibitors. 360,000 tested, 0.72% active. AID 1745845; note: % is set by controls: 0 for no effect and ±100 for the full control effect; nearly all actives have a fitted effect of over 55% in size
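qHTS (up to 57 uM final) was run with 24 h compound exposure of reporter cells at 37 °C. Each well was multiplexed: SteadyGlo luminescence measured ATXN2-luciferase expression after a fluorogenic Gly-Phe-AFC viability readout (25 uM final).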
An asterisk follows results filed as active; i = inactive; u = inconclusive; x = no result shown; [ ] = remark or other dose. Calls come from the whole dose curve; as a rule, active = well fitted curve in the direction sought with a large enough effect; inconclusive = small, poorly fitted or top-dose-only effect, or another doubt; inactive = no such curve, though single readings can be large; an effect the other way counts as inactive or inconclusive. Potency is the fitted concentration of half-maximal effect.

SMILES | HT1080 IDH1KD tx | KB-V1 MDR tox | HT1080-NT tox | S2 tox | KB-3-1 tox | ATXN2 expr inh
Cc1cc(C)c(S(=O)(=O)/N=C2\C=C(NS(=O)(=O)c3ccccc3)C(=O)c3ccccc32)c(C)c1 | -6.8% | i | -5.7% | u | i | -5.2%
Cc1ccc(-c2nc3ccccc3o2)cc1NC(=S)NC(=O)c1cc2ccccc2o1 | u | i | u | i | 8.2µM* | 16.7%
CCC(=O)N1c2ccccc2CC1C(=O)NCCN1CCN(c2cccc(C(F)(F)F)c2)CC1 (centres undefined) | x | i | x | u | i | -28.1%
O=C(CN1C(=O)/C(=C\c2cccc(F)c2)Oc2ccccc21)N1CCN(c2ccccn2)CC1 | 5.1% | i | 15.8% | i | u | -8.0%
CC(=O)Nc1ccccc1OCCOc1ccc(Br)cc1 | -46.1% | 18.4µM* | -26.1% | i | u | -29.8%
COc1ccc(/C=C/C(=O)c2ccc(Cl)s2)cc1O | -14.1% | u | -8.2% | i | u | 17.7%
CCn1c(CN2CCOCC2)nc2cc(NC(=O)c3cc(OC)c(OC)c(OC)c3)ccc21 | x | i | x | i | i | 7.6%
CCOc1ccc(C2C(C(N)=O)=C(C)Nc3nc(SCc4ccccc4F)nn32)cc1 (centres undefined) | x | u | x | i | i | 1.6%
Cc1cccc(NC(=O)CSc2nc3ccccc3nc2N2CC(C)OC(C)C2)c1 (centres undefined) | -19.1% | i | 5.3% | u | u | -10.8%
O=C(N/N=C/c1cccs1)c1ccc2ccccc2c1 | -14.0% | u | u | u | 20.6µM* | 6.0%
COc1cc2c3c(cccc3c1)C(=O)N(CCN1CCCC1)C2=O | 8.2µM* | 10.3µM* | 13µM* | i | u | x
CCOC(=O)c1c(C)[nH]c(C)c1S(=O)(=O)N1CCC(C(=O)NCc2ccccc2Cl)CC1 | x | i | x | i | i | -5.8%
CS(=O)(=O)Nc1ccc(C2=NN(C(=O)c3ccco3)C(c3ccccc3)C2)cc1 (centres undefined) | -13.0% | 16.4µM* | -1.3% | i | i | 7.2%
COc1ccc2cc(-c3cc(C(=O)O)c4ccccc4n3)ccc2c1 | u | i | u | i | 14.6µM* | u
CCc1nnc(NC(=O)c2ccc(S(=O)(=O)N(C)c3ccccc3)cc2)o1 | u | i | -29.6% | i | u | u
N/C(=N\O)c1cn(Cc2ccccc2Cl)c2ccccc12 | -27.3% | i | u | i | i | -9.1%
Cc1ccccc1C(=O)N1CCc2c(cnc(C)c2CNC(=O)CN2CCCCC2)C1 | x | x | x | i | x | x
CC1(C)CC(=O)c2c(C(F)(F)F)nn(-c3ccc(C(N)=O)c(NC4CCC(O)CC4)c3)c2C1 (centres undefined) | x | x | x | x | x | 0.0968µM*
COc1ccc(NC(=O)Nc2nccs2)cc1 | u | 7.31µM* | u | i | u | 21.8%
Cc1ccccc1C(=O)c1c[nH]c(C(=O)N2CCN(c3ccccc3F)CC2)c1 | u | i | -24.7% | i | i | -3.4%
O=C(CCNS(=O)(=O)c1cccc2nonc12)NC1CCCc2ccccc21 (centres undefined) | -8.4% | 23.1µM* | -3.9% | i | i | 10.4%
O=C(COc1cccc(Br)c1)Nc1ccc(Cl)c(S(=O)(=O)N2CCOCC2)c1 | -10.1% | u | 16.4µM* | u | i | u
COc1ccc(N2CCN(c3nc(NCCc4ccc(OC)c(OC)c4)nc(OC)n3)CC2)cc1 | u | i | u | u | i | 28.2µM*
O=c1cc(-c2ccccc2Cl)oc2ccc([N+](=O)[O-])c(O)c12 | -3.7% | i | 2.0% | i | i | 9.7%
COc1ccc(OC)c2[nH]c(=O)c(CCNC(=O)C3CCCCC3)cc12 | 5.2% | 9.2µM* | 22.7% | i | i | -17.3%
SMILES | HT1080 IDH1KD tx | KB-V1 MDR tox | HT1080-NT tox | S2 tox | KB-3-1 tox | ATXN2 expr inh
COC(=O)N/N=C/c1ccc(-c2cc(Cl)ccc2Cl)o1 | 1.9% | 20.6µM* | -1.6% | i | u | -5.2%
O=C(NNC(=S)NC1CCCCC1)c1cccc(S(=O)(=O)Nc2ccccc2Cl)c1 | -4.4% | 20.6µM* | 2.9% | i | u | 1.2%
COc1cccc(CNc2ncc(C(=O)Nc3cc(OC)c(OC)c(OC)c3)c(C)n2)c1 | u | i | u | i | 8.2µM* | 4.2%
C=CCNc1nc(-c2sc(NC(=O)C(C)(C)C)nc2C)c(-n2cc(-c3ccccc3)nn2)s1 | u | 16.4µM* | u | u | u | u
CC(C)CC1NC(=O)c2cc3ccccc3cc2-n2c1nc1cc(Cl)ccc1c2=O (centres undefined) | 13.9% | i | 9.6% | u | u | -7.6%
Cc1ccccc1-c1nnc(C2CCN(S(=O)(=O)c3ccc(Cl)cc3)CC2)o1 | x | i | x | 3.55µM* | i | u
CCOC(=O)Cc1c(C)nc2cc(-c3ccc(C(C)(C)C)cc3)[nH]n2c1=O | 1.26µM* | i | u | i | i | 33.0%
CCCn1c(Nc2nc3ccccc3n2C)nc2ccccc21 | 16.4µM* | u | 13µM* | u | u | u
Cc1ccccc1OCCSc1nc2ccc(NC(=O)c3cccs3)cc2s1 | x | i | x | i | u | u
CC(=O)N1CCN(Cc2nc3cc(NC(=O)Cn4nc(C)c5ccccc5c4=O)ccc3n2C)CC1 | 0.8% | i | -4.7% | i | i | 0.1%
Cc1c(/C=C/c2ccnc3ccccc23)ccc(N(C)C)c1C | x | i | x | x | u | x
CC(=O)Nc1ccc(NC(=O)C(C)c2cccc(C(=O)c3ccccc3)c2)cc1 (centres undefined) | 4.1% | i | 15.2% | i | i | 0.6%
N#CC(C#N)=C1C=CC=CN1/C(=C\c1ccccc1Cl)C(=O)c1ccccc1 | 2.59µM* | u | u | u | u | 12.6µM*
CC(C)COc1ccc(CN=C(N)N=C(N)N)cc1Cl | u | i | u | i | 13µM* | -11.2%
O=C(COc1ccccc1-c1ccccc1)N/N=C/c1ccc2ccccc2c1 | 1.16µM* | u | u | u | 1.3µM* | u
CCN1/C(=C/c2ccc3ccccc3[n+]2CC)C=Cc2ccccc21 | 8.2µM* | u | 6.51µM* | 10µM* | 0.82µM* | 3.16µM*
CN(C)CCNC(=O)c1ccc2c(=O)n(Cc3ccc(Cl)cc3)c(=S)[nH]c2c1 | u | i | 23.1µM* | i | i | -21.8%
